± gives the standard deviation of the averaged measurements. Whole data set: some 25,000 sequences, median “ln(normalized median fluorescence intensity)” near 8.6, cut for the highest 2% near 10. The entries come from a sample that favours the highest values as a whole.
What follows are sequences tested on PfAP2-EXP AP2 domain (GST-tagged) (assay: gcPBM binding intensity (ln(normalized median fluorescence intensity)); higher = stronger DNA binding).
Procedure, shortened: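 The binding buffer was 1× PBS containing 1% milk, 0.2 mg/ml BSA, 0.5% salmon testes DNA and 0.03% Triton X-100. In it, GST-tagged P. falciparum DNA-binding domains expressed in E. coli were applied for 1 h to an Agilent 4 × 180k array of primer-extended double-stranded 36-bp intergenic genomic probes plus negative controls. Binding intensity, read with Alexa488 anti-GST antibody and a 488 nm scan, is the highest Masliner-normalised natural-log median intensity across replicate spots of either probe orientation.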

| Sequence | gcPBM binding intensity (ln) |
| --- | --- |
| AGTGAAATTTTAGTCACACAGTTTTATCTTTAAGAA [CACACA_site5202] | 8.12 ± 0.52 |
| AATAAATATAAATACACACCCATATATATATATATA [CACACA_site5436] | 10.2 ± 0.35 |
| TTTCTAGTTACAAGAGTGCATAATATATAAAAATAA [GTGCAC_site9874] | 8.85 |
| ATTAAAATCATATACACACCCATATATATATATATA [CACACA_site5050] | 10.1 ± 0.34 |
| TATATATATATAAGCACACAAACAAAAAAAATTATA [CACACA_site3897] | 9.74 ± 0.27 |
| AATACATACATATATACATGCATACATATAAATATA [TGCATGCA_site674] | 8.64 ± 0.35 |
| TTTATATGTATTAAGTGTACACATATAATGTATTTT [XGTACX_site16] | 8.71 ± 0.014 |
| GATCACTGAATAAAGGCACACATCTGACTAATTTTT [CACACA_site66] | 8.36 ± 0.39 |
| TATATATATATATGGGGTACAAATGGTCAGTATTAT [XGTACX_site1223] | 10.2 ± 0.21 |
| TATTTTTAAATATAAAGTACTTATATTAACTACGAA [XGTACX_site1524] | 8.27 ± 0.29 |
| AAAAATTAGAAACACACACACATATATATATATATT [CACACA_site1042] | 8.71 ± 0.22 |
| TGTTTTTAAATTTAAATCAAAAAATAAAATAAAATA [GTGCAC_negctrl_site355] | 8.34 ± 0.48 |
| TTTGAAATAAGCAAATGTACATTATTATTAAATATA [XGTACX_site6158] | 8.38 ± 0.32 |
| ACAAGAACAGAACGTACACACACATATATATATATA [CACACA_site9143] | 9.97 ± 0.39 |
| ATAAAAAAAAAAAATACACACATATATATATATATA [CACACA_site1709] | 10.1 ± 0.26 |
| AAGCATCCTACTGATTGTACATATATATATATATAT [XGTACX_site2150] | 10.2 ± 0.3 |
| GTTATTAAATAATTCACACACATATATATATATATA [CACACA_site2260] | 10.3 ± 0.45 |
| ATAATAAAAAAAATTAGTACATATATAAATATAAAT [XGTACX_site1937] | 8.3 ± 0.33 |
| AATTATATACATAAGTGTACATAATATATAAACATA [XGTACX_site793] | 8.31 ± 0.28 |
| TTGTGTTATCACACGAAGGGGATAAGACATAAATGT [TGCATGCA_negctrl_site368] | 8.49 ± 0.49 |
| TTAAAAAAATATAATACACACCAAAAATATGCACAT [CACACA_site5209] | 8.85 ± 0.35 |
| AATATATATATATATACACACACACCGATATATATA [CACACA_site8158] | 8.79 ± 0.33 |

| Sequence | gcPBM binding intensity (ln) |
| --- | --- |
| AATATAACTTAGAATTGTACATAAAAAAAAATATAT [XGTACX_site3313] | 8.68 ± 0.35 |
| CGCAAAACAATGATACGTACATATATATATATATAT [XGTACX_site5883] | 10.3 ± 0.33 |
| AAAAAATGGCTAGTTTGTACACAAAAGTTATTGCAT [XGTACX_site5381] | 8.43 ± 0.33 |
| ATATATATATATATGTGTACATATTTTTTTGAAGTG [XGTACX_site248] | 10.1 ± 0.29 |
| TATAAACACCCATATAAACACACATATAAACCAACA [CACACA_site8790] | 8.73 ± 0.43 |
| AAATGCGCCATGTGTACACATATATATATATATATA [CACACA_site4649] | 10.3 ± 0.33 |
| CTTGAAAGATTTTATTGTACTCATAAGATACATTTC [XGTACX_site3178] | 8.31 ± 0.36 |
| ATAATATATAATATAGTGCATTATTTATTAATTAAT [GTGCAC_site9852] | 8.56 ± 0.085 |
| TTACTACTATATTATACACACATATATATATATATA [CACACA_site2621] | 10.3 ± 0.23 |
| TGTAGATAAAATAAACGTACGTATTGATTTTTTTCA [XGTACX_site1610] | 8.26 ± 0.41 |
| TATATGACAAGATAAAGTACAAATTTGTATATATAT [XGTACX_site3027] | 8.97 ± 0.25 |
| AGGTAGTTCTGTATCACACACATATATATATATATA [CACACA_site2214] | 10.3 ± 0.47 |
| TTTTTATGAAAATAAACACACGATTTATTATATATA [CACACA_site1311] | 8.27 ± 0.34 |
| AGATATATTTTTTAAATTTAAAAATTATAAAATTTA [CACACA_negctrl_site533] | 8.07 ± 0.42 |
| AAAAAAAAAAAAAAAGTGCACTGAAAATATATTGAA [GTGCAC_site9395] | 9.04 ± 0.2 |
| ATATATTTAATATTCACACATAATTATTTTTACTCT [CACACA_site5438] | 8.59 ± 0.38 |
| AGTTTAATTTTGTATACACACATTTGAATTATTAAT [CACACA_site7625] | 8.77 ± 0.5 |
| CACAGATATATACATACACACATATATACACATATA [CACACA_site6323] | 8.58 ± 0.38 |
| TTTAATATGAATTTATGTACATATATATATATATAT [XGTACX_site6337] | 10.2 ± 0.35 |
| TTATCATTTTAAATCACACACATATATATATATATA [CACACA_site2849] | 10.1 ± 0.49 |
| TAGCGTACATTTCATTGTAATCATAAAAAATAAAGA [CACACA_negctrl_site447] | 8.56 ± 0.49 |
| TGTTCTAATTTTAATTGTACATATATACATATATAT [XGTACX_site7290] | 8.46 ± 0.35 |

| Sequence | gcPBM binding intensity (ln) |
| --- | --- |
| AAAATAAATATAAAATGTACTTATATATATATATAT [XGTACX_site7803] | 9.97 ± 0.47 |
| ATTCATCCAATAATGTGAATTATCATGATAAACTTA [TGCATGCA_negctrl_site406] | 8.26 ± 0.43 |
| TCTATAAAGGAATATACACACATATATATATATATA [CACACA_site410] | 10 ± 0.26 |
| GTTACATACAGATACACACACATATATATATATATA [CACACA_site4652] | 10.2 ± 0.15 |
| TTTTTTTTGTATTAATGTACATATAACTTTTTTTTT [XGTACX_site7903] | 8.48 ± 0.47 |
| AAAAAAAAAAAAAAATGTACATATATATAAATAAAA [XGTACX_site5574] | 8.51 ± 0.45 |
| TTTTCATTTTTCTTTACACACATATATATATATATA [CACACA_site2236] | 10.2 ± 0.31 |
| TGAAATGATATATAAACACACATATATAAATATGTA [CACACA_site7616] | 8.18 ± 0.42 |
| TTTCAAAAATGAGTTACACACACACCGATATATATA [CACACA_site5263] | 8.79 ± 0.61 |
| ACTATAAATATATACACATGCGCACACACAAGTGGG [TGCATGCA_site432] | 8.77 ± 0.39 |
| TAAATATATTTATACACACACACCAAAGCAATAGAT [CACACA_site7393] | 9.12 ± 0.35 |
| CCCCCCGTGTTATATACACACATAATCAAATAAAAT [CACACA_site4111] | 10.9 ± 0.078 |
| TTTTTTTTTTTTTTTTTTTTCATTCAATTATATTTA [CACACA_negctrl_site712] | 8.04 ± 0.33 |
| AAAATTTATATAAGCACACAAATATATATTTATATC [CACACA_site3291] | 8.55 ± 0.47 |
| TTTTCTACATCTTGTTGTACGAAAAATAAAAAAAAT [XGTACX_site4620] | 8.72 ± 0.47 |
| AAATGTACAGGACGCACACACATATTTATATTTATA [CACACA_site7689] | 8.55 ± 0.33 |
| AATGTAAAATATAAATGTACATATATATATATATAT [XGTACX_site5071] | 10.2 ± 0.24 |
| CCATAAAAAGGATACACACACACACGCACATATATA [CACACA_site6550] | 8.73 ± 0.5 |
| ATTTCCCCTTTTTATTGTACATTTTTATTTGTTACT [XGTACX_site4845] | 9.14 ± 0.64 |
| TATAAATTTAAAATGACACACACTAAAATTATTTAA [CACACA_site1239] | 8.36 ± 0.42 |
| TCCTTTTTTTTTTATGCACACACAATTATACATTCC [CACACA_site9287] | 9.06 ± 0.4 |
| TACAATATAAAATACACACGCACACCGAAAAAAAAA [CACACA_site5865] | 8.53 ± 0.4 |

— the supplement of paper PMC11417369
